Records with an inconclusive call do not appear. Activity calls are given as the source filed them. Calls follow the shape of the dose curve; as a rule, active = well fitted inhibition curve with a large enough effect; inconclusive = small, poorly fitted or top-dose-only effect; inactive = no such curve, though single readings can be large or run the other way.
Assays:
[1] = target: Furin (Homo sapiens) (UniProt P09958); experiment: Furin counterscreen qHTS for Zika virus inhibitors (AID 1347149);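 also: purified recombinant full-length human furin enzyme at 5 nM; fluorescence gain from furin cutting a BOC-RVRR-AMC peptide substrate over 15 min; nearly all actives have a fitted effect of over 70% in size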
Procedure, shortened: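 Counterscreen measures cleavage of 2 microM BOC-RVRR-AMC, below its ~15 microM Km, by 5 nM full-length human furin at pH 7.0 after a 15-min compound preincubation. Inhibition derives from the 15-min fluorescence increase at 37C.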

[2] = system: Zika virus NS2B-NS3 protease (linked); experiment: 384 well plate NINDS AMC confirmatory qHTS for Zika virus inhibitors (AID 1347163);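 also: linked protease at 5 30 or 60 nM final depending on run; fluorescence of AMC released from Ac-VKTGKR-AMC peptide cleaved by the protease; nearly all actives have a fitted effect of over 50% in size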
Procedure, shortened: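 Fluorescence at 355/460 nm was read after 25 minutes of cleavage of 30 microM Ac-VKTGKR-AMC at room temperature, in the dark. Before substrate addition, compounds (up to 1 mM final) sat ~15 minutes with 5, 30 or 60 nM linked protease. Signals were normalized to no-enzyme and no-inhibitor wells.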

[3] = system: Zika virus NS2B-NS3 protease (linked construct); experiment: 384 well plate NINDS Rhodamine confirmatory qHTS for Zika virus inhibitors (AID 1347164);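 also: fluorescence from protease cleavage of Ac-LKRR-rhodamine 110 substrate; nearly all actives have a fitted effect of over 65% in size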
Procedure, shortened: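 Enzyme (final 5/30/60 nM) + cpd (DMSO), ~15 min; add Ac-LKRR-Rd 10 microM final; 25 min RT, dark; FI ex 485/em 538; normalized to no-enzyme, no-inhibitor ctrls; aprotinin intraplate ctrl.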

[4] = Tertiary RLuc qRT-PCR qHTS assay for Zika virus inhibitors (AID 1347169); also: nearly all actives have a fitted effect of over 55% in size
Procedure, shortened: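 Vero, 1,000 cells/well, o/n 37 C; cpd pinned in DMSO; ZIKV-RLuc Cambodian, MOI 1-2, 48-72 h 37 C; live-cell RLuc substrate, lum read at 1-1.5 h.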

Measured: Potency
Also: top concentration of the series differs between compounds.

Sequence of Furin (Homo sapiens) (P09958 whole entry, looked up): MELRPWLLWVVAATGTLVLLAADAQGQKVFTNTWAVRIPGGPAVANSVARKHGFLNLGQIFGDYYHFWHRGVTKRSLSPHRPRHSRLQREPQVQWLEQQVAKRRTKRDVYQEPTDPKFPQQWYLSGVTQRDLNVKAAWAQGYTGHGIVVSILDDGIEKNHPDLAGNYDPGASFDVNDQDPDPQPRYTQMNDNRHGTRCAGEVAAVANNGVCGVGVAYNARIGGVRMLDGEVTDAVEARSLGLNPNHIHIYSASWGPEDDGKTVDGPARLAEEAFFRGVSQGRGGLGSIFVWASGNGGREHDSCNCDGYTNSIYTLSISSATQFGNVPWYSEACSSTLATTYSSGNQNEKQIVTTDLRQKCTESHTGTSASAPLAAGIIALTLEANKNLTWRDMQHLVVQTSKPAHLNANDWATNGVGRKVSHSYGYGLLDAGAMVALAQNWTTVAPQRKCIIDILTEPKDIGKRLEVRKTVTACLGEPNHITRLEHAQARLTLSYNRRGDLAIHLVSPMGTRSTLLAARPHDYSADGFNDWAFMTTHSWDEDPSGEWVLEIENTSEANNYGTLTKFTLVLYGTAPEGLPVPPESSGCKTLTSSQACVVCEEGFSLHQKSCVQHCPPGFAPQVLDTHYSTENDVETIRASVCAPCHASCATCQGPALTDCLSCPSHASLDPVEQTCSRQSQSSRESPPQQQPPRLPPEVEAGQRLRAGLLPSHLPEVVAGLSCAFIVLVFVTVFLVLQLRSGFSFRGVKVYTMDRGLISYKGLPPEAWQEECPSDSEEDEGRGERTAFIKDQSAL

CC(Oc1ccccc1)C(=O)Nc1ccc(C(=O)OCc2cc(=O)n3nc(C4CC4)sc3n2)cc1 (centres undefined)
inactive: all assays above
